About 1,800 (0.5%) of roughly 360,000 compounds were called active. The full list was thinned out, with actives kept by preference. A number with no mark means an inactive call.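 The calls were made as follows: active = interference check ratio from 0.5 to 1.5 plus GFP to RFP signal ratio inhibition reaching or exceeding a fixed threshold (cut at about 30% in these data, passing the limit was not always enough); inactive = the rest.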
Assay: gst-4 reporter inhibition in live C. elegans – whole organism, uHTS, GFP/RFP fluorescence ratio, strain VP596, SKN-1 inhibitor project, primary screen (AID 624304)
Conditions: C. elegans VP596 Pgst-4::GFP/RFP ratio, acrylamide-induced, 24 h; at 21.8 µM; active compounds read high
With `Cc1ccc(P(=S)(c2ccc(C)o2)N2CCOCC2)o1` the inhibition was 36.8% (active).
With `CC[N+]1(C)CCCC(OC(=O)C(O)(c2ccccc2)c2ccccc2)C1` (stereo not given) the inhibition was -6.17%.
With `CC1CCCN1CCC(C(N)=O)(c1ccccc1)c1ccccc1` (stereo not given) the inhibition was -0.187%.
Work on `CN(C)CC1Oc2ccccc2OC1(O)c1ccccc1` (stereo not given) yielded an inhibition of -1.82%.
`CN(C)C(=O)Oc1ccc(NC(=O)N2CCOCC2)cc1` showed an inhibition of 12%.

Source: PubChem BioAssay AID624304 (Sanford-Burnham Center for Chemical Genomics, 2012)
